From PubChem BioAssay AID1159580 (chemical genetic matrix, 2015)
“And” between values parts separate entries of the source, which are not always exact repeats. Equal values may be shown once. About 2,000 (36%) of roughly 5,500 compounds were called active. Not shown: some 18% with an inconclusive outcome. Cut-off read from the data, not from the text of the source: active = normalized growth mostly below about 0.91 (no sharp cut-off); inconclusive = no clear call, values can overlap the other calls; inactive = mostly above about 0.92. The list shows a part of the results.

Assay: chemical genetic growth profiling, strain panel (AID 1159580);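 note: tested at 20 µM; growth read once vehicle control cultures reached saturation at 30 °C; 1 = growth at the plate median or of vehicle wells; lower values mean less growth of the strain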
Conditions: S. cerevisiae deletion strains, growth OD

Measured: normalized growth

Cc1cc(=O)[nH]c(=S)[nH]1
inactive: locus YAL013W, strain DEP1, active compounds read low 1.01 | locus YAL021C, strain ccr4, active compounds read low 0.956 | locus YAL026C, strain drs2, active compounds read low 0.974 | locus YAL030W, strain snc1, active compounds read low 0.98 | locus YBL061C, strain skt5, active compounds read low 0.987 | locus YBR009C, strain hhf1, active compounds read low 0.954 | locus YBR021W, strain FUR4, active compounds read low 0.986 | locus YBR023C, strain chs3, active compounds read low 0.977 | locus YBR171W, strain sec66, active compounds read low 0.987 | locus YBR229C, strain ROT2, active compounds read low 1.01 | locus YBR231C, strain swc5, active compounds read low 0.989 | locus YBR279W, strain paf1, active compounds read low 0.973 | locus YCL011C, strain gbp2, active compounds read low 0.964 | locus YCL016C, strain dcc1, active compounds read low 0.96 | locus YCL029C, strain bik1, active compounds read low 1.02 | locus YCL061C, strain MRC1, active compounds read low 0.926 | locus YCL069W, strain vba3, active compounds read low 0.97 | locus YCR088W, strain abp1, active compounds read low 0.978 | locus YDL005C, strain med2, active compounds read low 0.97 | locus YDL035C, strain GPR1, active compounds read low 0.993 | locus YDL040C, strain nat1, active compounds read low 0.977 | locus YDL074C, strain BRE1, active compounds read low 1.03 | locus YDL101C, strain DUN1, active compounds read low 1.03 | locus YDL134C, strain PPH21, active compounds read low 1 | locus YDL185W, strain tfp1, active compounds read low 1.02 | locus YDL192W, strain arf1, active compounds read low 1 | locus YDR001C, strain nth1, active compounds read low 0.972 | locus YDR069C, strain doa4, active compounds read low 0.982 | locus YDR101C, strain arx1, active compounds read low 0.998 | locus YDR137W, strain rgp1, active compounds read low 0.958 | locus YDR150W, strain NUM1, active compounds read low 1.01 | locus YDR159W, strain sac3, active compounds read low 0.937 | locus YDR162C, strain NBP2, active compounds read low 1.01 | locus YDR195W, strain ref2 0.948 | locus YDR297W, strain sur2, active compounds read low 0.963 | locus YDR318W, strain mcm21, active compounds read low 1.03 | locus YDR334W, strain swr1, active compounds read low 0.973 | locus YDR335W, strain msn5, active compounds read low 0.968 | locus YDR388W, active compounds read low 1.01 | locus YDR392W, strain spt3, active compounds read low 0.929 | locus YDR502C, strain sam2, active compounds read low 0.999 | locus YEL003W, strain gim4, active compounds read low 0.965 | locus YEL037C, strain rad23, active compounds read low 0.98 | locus YEL061C, strain CIN8 (second series), active compounds read low 0.973 | locus YEL061C, strain CIN8, active compounds read low 1 | locus YER015W, strain faa2, active compounds read low 0.989 | locus YER016W, strain bim1, active compounds read low 0.938 | locus YER110C, active compounds read low 1.01 | locus YER111C, strain swi4, active compounds read low 0.976 | locus YER155C, strain BEM2 (second series), active compounds read low 1.01 | locus YER155C, strain BEM2, active compounds read low 1.01 | locus YER167W, strain BCK2, active compounds read low 0.996 | locus YFR010W, strain ubp6, active compounds read low 0.97 | locus YGL078C, strain dbp3, active compounds read low 0.991 | locus YGL086W, strain mad1, active compounds read low 1 | locus YGL167C, strain pmr1, active compounds read low 0.968 | locus YGL173C, strain kem1, active compounds read low 0.968 | locus YGL227W, strain vid30, active compounds read low 0.986 | locus YGL240W, strain doc1, active compounds read low 0.988 | locus YGL248W, strain PDE1, active compounds read low 1.01 | locus YGL253W, strain hxk2, active compounds read low 0.949 | locus YGR078C, strain PAC10, active compounds read low 1.02 | locus YGR135W, strain pre9, active compounds read low 1 | locus YGR229C, strain SMI1, active compounds read low 1.01 | locus YGR252W, strain gcn5, active compounds read low 0.978 | locus YHR013C, strain ard1, active compounds read low 0.914 | locus YHR027C, strain rpn1, active compounds read low 0.965 | locus YHR030C, strain SLT2, active compounds read low 1.01 and 1.08 | locus YHR079C, strain IRE1 (second series), active compounds read low 1.01 | locus YHR079C, strain IRE1, active compounds read low 1.05 | locus YHR094C, strain hxt1, active compounds read low 1.01 | locus YHR129C, strain ARP1, active compounds read low 1.02 | locus YHR142W, strain chs7, active compounds read low 0.952 | locus YHR200W, strain rpn10, active compounds read low 1 | locus YIL066C, strain RNR3, active compounds read low 1.01 | locus YIL073C, strain SPO22, active compounds read low 1.04 | locus YIL125W, strain kgd1, active compounds read low 1 | locus YIR030C, strain dcg1, active compounds read low 1 | locus YJL092W, strain hpr5, active compounds read low 0.987 | locus YJL095W, strain BCK1 (second series), active compounds read low 0.978 | locus YJL095W, strain BCK1, active compounds read low 1.04 | locus YJL115W, strain asf1, active compounds read low 0.97 | locus YJL129C, strain trk1, active compounds read low 0.971 | locus YJL134W, strain LCB3, active compounds read low 1.01 | locus YJL154C, strain vps35, active compounds read low 0.972 | locus YJL164C, strain tpk1, active compounds read low 0.947 | locus YJL166W, strain qcr8, active compounds read low 0.976 | locus YJL168C, strain set2, active compounds read low 1.01 | locus YJL187C, strain SWE1 (second series), active compounds read low 1.03 | locus YJL187C, strain SWE1, active compounds read low 0.976 | locus YJR043C, strain POL32, active compounds read low 1.02 | locus YJR066W, strain TOR1, active compounds read low 0.996
